Rango release inh: qHTS Assay for Inhibitors of RanGTP induced Rango (Ran-regulated importin-beta cargo) - Importin beta complex dissociation. Snurportin-1 (Homo sapiens) + GTP-binding nuclear protein Ran (Homo sapiens) + Importin …. Biochemical FRET Rango-importin beta, RanGTP-induced dissociation. Potency, µM (doses to about 46.1 µM), without a hit: at the highest dose activity change, negative = inhibition. hit rate 0.071% among 340,000; calls by dose curve; further: % of control where 0% means no effect; nearly all actives have a fitted effect of over 45% in size
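Compounds preincubate 5 min with complex of recombinant Rango and importin beta in PBS with 1 mM DTT. Ran (0.6 uM) loaded with 2 mM GTP plus 0.2 uM RCC1 starts dissociation; FRET is recorded 45 min later.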
ASM inhibitor: Inhibitors of Secretory Acid Sphingomyelinase (S-ASM): qHTS | placental ASM, HMU-PC fluorogenic substrate, 60 min | Potency, µM (titrated, usually from 57.5 µM), inactives show at the highest dose activity change, negative = inhibition, hits mostly inhibitors | hit rate 0.006% among 340,000 | AID 504937, 2011
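HMU-PC0 cleavage (9 uM final) by human placental ASM, 60 min at 37 °C following 10 min compound exposure at RT; stopped at pH 10, fluorescence Ex 386/Em 447 nm.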
Eya2 inh: qHTS Assay for Inhibitors of the Phosphatase Activity of Eya2; recombinant Eya2, OMFP fluorescence dephosphorylation (OMFP is methylfluorescein phosphate); Potency, µM (doses to about 76.9 µM), without a hit: top-dose activity, negative = inhibition, usual class: inhibitors; hit rate 0.006% among 330,000; AID 488837, 2010; further: on the % scale 0 is the no-effect control and ±100 the full control effect
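Eya2 protein (added as 0.2 uM solution) was preincubated with compound for 10 min at ambient temperature in 50 mM HEPES pH 7.5, 50 mM NaCl, 5 uM MgCl2, 0.05% BSA, 1 mM DTT. OMFP (added at 50 uM) then reacted 10 min; fluorescence read at 485/525 nm.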
Vif-APOBEC3G blk: qHTS for Inhibitors of Vif-A3G Interactions: qHTS | HeLa A3G-eYFP + Vif (tagged APOBEC3G with the HIV-1 protein that degrades it), YFP fluorescence, overnight | Potency, µM (titrated, usually from 46.1 µM), without a hit: top-dose activity, negative = active, hits mostly inhibitors | hit rate 0.076% among 410,000 | AID 602310, 2012; further: on the % scale 0 is the no-effect control and ±100 the full control effect; nearly all actives have a fitted effect of over 60% in size
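Read-out is eYFP fluorescence (Ex 488/Em 500-530) from Vif-expressing HeLa A3G-eYFP cells; more signal means A3G escaped Vif-mediated degradation. Cells plated overnight, compound pinned in, incubated overnight at 37 deg C.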
Vif-A3F inh: qHTS for Inhibitors of Vif-A3F Interactions: qHTS; HeLa A3F-eYFP + Vif (tagged APOBEC3F with the HIV-1 protein that degrades it), YFP fluorescence increase; Potency, µM (highest dose often 46.1 µM), for inactives: at the highest dose activity, negative = active; hit rate 0.2% among 390,000; AID 602313, 2012; further: % of control where 0% means no effect; nearly all actives have a fitted effect of over 65% in size
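HeLa cells stably expressing A3F-eYFP plus Vif, plated and incubated overnight at 37 deg C, then exposed to compounds overnight at 37 deg C. Blocked degradation read as raised yellow fluorescence (Ex 488/Em 500-530).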
Rango-impB inh: qHTS Assay for Inhibitors of Rango (Ran-regulated importin-beta cargo) - Importin beta complex formation | hit rate 0.031% among 340,000 | Importin subunit beta-1 (Homo sapiens), Q14974 | AID 540263, 2011 | Potency, µM (doses to about 92.2 µM), inactives show at the top dose inhibition of complex formation | Rango CFP/YFP FRET sensor + importin beta, 45 min; calls by dose curve;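 further: 0% = DMSO wells and 100% = buffer wells lacking importin beta; nearly all actives have a fitted effect of over 15% in size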
Target sequence (Q14974 whole entry, looked up): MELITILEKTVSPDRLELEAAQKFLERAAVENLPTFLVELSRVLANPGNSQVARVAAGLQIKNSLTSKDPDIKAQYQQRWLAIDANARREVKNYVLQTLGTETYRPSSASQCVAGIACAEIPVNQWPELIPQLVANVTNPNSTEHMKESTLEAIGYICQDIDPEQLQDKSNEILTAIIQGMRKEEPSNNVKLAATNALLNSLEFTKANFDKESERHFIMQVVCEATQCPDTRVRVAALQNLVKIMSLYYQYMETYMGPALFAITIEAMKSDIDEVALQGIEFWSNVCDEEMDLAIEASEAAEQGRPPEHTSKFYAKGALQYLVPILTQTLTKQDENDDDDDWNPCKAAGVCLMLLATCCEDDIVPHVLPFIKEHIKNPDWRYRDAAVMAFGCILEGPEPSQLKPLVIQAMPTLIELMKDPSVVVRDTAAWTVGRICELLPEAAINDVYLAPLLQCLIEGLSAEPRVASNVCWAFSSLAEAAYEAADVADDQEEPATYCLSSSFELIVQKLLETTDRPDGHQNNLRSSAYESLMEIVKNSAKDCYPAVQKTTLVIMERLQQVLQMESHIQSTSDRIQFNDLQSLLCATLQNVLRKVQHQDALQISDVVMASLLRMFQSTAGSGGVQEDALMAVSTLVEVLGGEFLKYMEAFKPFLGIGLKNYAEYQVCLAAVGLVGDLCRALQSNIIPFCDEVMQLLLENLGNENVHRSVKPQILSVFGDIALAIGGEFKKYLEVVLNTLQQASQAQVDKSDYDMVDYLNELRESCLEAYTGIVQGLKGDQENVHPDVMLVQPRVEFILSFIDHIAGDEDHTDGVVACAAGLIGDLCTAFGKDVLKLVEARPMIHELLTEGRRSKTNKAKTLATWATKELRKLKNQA
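FRET biosensor Rango (snurportin 1 IBB between N-terminal EYFP and C-terminal Cerulean), 50 nM in PBS/1 mM DTT/0.02% Tween-20/0.1% BSA, preincubated 5 min RT with compound; 0.125 microM importin beta added, 45 min RT, CFP/YFP FRET ratio read.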
* hit, by the source's call; i = inactive; ? = inconclusive; . = no result given; ! = not confirmed by another sample. An excerpt weighted towards active compounds, which were near 0.34% of everything screened. Unless noted, the call rests on the fitted dose curve; in most records, active means well fitted curve in the direction sought with a large enough effect; inconclusive means small, poorly fitted or top-dose-only effect, or another doubt; inactive means no such curve, though single readings can be large; an effect the other way counts as inactive or inconclusive. Potency means the concentration at half of the fitted maximal effect.

SMILES	Rango release inh	ASM inhibitor	Eya2 inh	Vif-APOBEC3G blk	Vif-A3F inh	Rango-impB inh
Fc1ccccc1COc1ccc2ccccc2c1CNc1nn[nH]n1	0%	-1%	4%	?	-20%	0%
COc1ccc(NC(=O)c2cccc(N3CCCS3(=O)=O)c2)cc1	.	.	.	-4%	-2%	.
O=C(O)c1cccc(-c2ccc(/C=N/Nc3ccc([N+](=O)[O-])cc3)o2)c1	?	-5%	-2%	?	22µM*	?
CN(C)c1ccc(/C=C/c2ccnc3ccc(I)cc23)cc1	.	.	.	8.9µM*	.	.
N#Cc1ccc(/C=C\c2nccc3c2[nH]c2ccccc23)cc1	?	i	-16%	13µM*	?	?
CCc1ccc(-n2c(SCC(=O)c3ccc4c(c3)NC(=O)CO4)nc3ccccc3c2=O)cc1	0%	0%	7%	0%	?	2%
COc1cc2c(cc1OC)-c1nc3ccccc3c(=O)n1C(C)(C)C2	0%	2%	-5%	0%	2%	1%
Oc1ccc(/C=N/n2c(C3CCCCC3)n[nH]c2=S)c(O)c1	13%	19%	-7%	1%	-1%	-4%
CCN(CC)c1ccc(/C=c2/sc3nnc(-c4ccccc4C)n3c2=O)cc1	-11%	-6%	29%	-3%	1.3µM*	?
Cc1nc2c3cc(F)ccc3n(Cc3ccccc3)c2s1	-6%	-3%	2%	6.3µM*	-28%	1%
Nc1nc(=S)[nH]c2n[nH]nc12	.	.	.	1%	.	.
CCCCNC(=O)[C@@H]1CC=C[C@@H]2CCN(C3CCCCC3)C(=O)[C@@H]21	.	.	.	3%	.	.
COc1ccc(C2NN=C(c3c[nH]c4ccccc34)C2O)cc1 (stereo unspecified)	-29%	1%	7%	?	22µM*	?
COc1cc2c(NC3CCN(C(C)C)CC3)nc(N3CCCN(C)CC3)nc2cc1OCCCN1CCCC1	.	.	.	-3%	.	.
COc1ccc(C(=O)Nc2sc3c(c2C#N)CCN(C(C)=O)C3)cc1	?	-1%	-2%	10µM*	-14%	?
N#CC(C(=O)NCc1ccccc1)c1nc2ccccc2nc1N1CCCC1 (stereo unspecified)	?	177%	41%	-1%	10µM*	?
CC(C)(C)n1ncc2c(=O)n(Cc3ccc(F)cc3F)cnc21	.	.	.	-3%	.	.
O=[N+]([O-])c1ccccc1N/N=C/c1c[nH]c2ccccc12	-15%	-20%	-9%	4%	-7%	2%
COc1cc2c(NC3CCN(C)CC3)nc(N3CCCCC3)nc2cc1OCCCN(C)C	.	.	.	-8%	.	.
CC1=CC(C)(C)Nc2ccc(OC(=O)CCN3C(=O)c4ccccc4C3=O)cc21	-6%	3%	-3%	11µM*	?	-1%
Fc1ccc(COc2ccc3ccccc3c2CNc2nn[nH]n2)cc1	-3%	1%	1%	13µM*	-1%	-4%
O=C(O)c1ccc(-c2ccc(/C=N/Nc3ccc([N+](=O)[O-])cc3)o2)cc1	?	-1%	2%	10µM*	?	?
N#C/C(=C\c1ccc(-c2ccc(F)cc2F)o1)c1nc2ccccc2[nH]1	.	.	.	11µM*	11µM*	.
N#C/C(=C\c1ccc(-c2ccccc2C(=O)O)o1)c1nc2ccccc2[nH]1	?	-2%	10%	-9%	22µM*!	?
CN(C)c1ccc(C(=O)Oc2cc(O/N=[N+](\[O-])N(C)C)c([N+](=O)[O-])cc2[N+](=O)[O-])cc1	.	.	.	-2%	.	.
SMILES	Rango release inh	ASM inhibitor	Eya2 inh	Vif-APOBEC3G blk	Vif-A3F inh	Rango-impB inh
CN(C)c1ccc(/C=C/c2ccnc3ccccc23)cc1	.	.	.	11µM*	.	.
O=C1c2ccccc2C(=O)C2OC12 (stereo unspecified)	.	.	0%	.	.	.
CC(C)(C)n1ncc2c(=O)n(Cc3ccc(Cl)c(F)c3)cnc21	.	.	.	1%	.	.
Cc1ccc(CSc2nc(-c3ccc(C(C)(C)C)cc3)nc3cc(=O)[nH]n23)cc1	.	.	.	10µM*	2%	.
CCOc1cc(/C=C2\SC(=NC)N(C)C2=O)c(Br)cc1OC(C)=O	?	3%	6%	-11%	-34%	?
CC(=O)N/N=C/c1cc(C(C)(C)C)cc(/C=N/NC(C)=O)c1O	?	12%	7%	13µM*	22µM*	?
CC(C)(C)NC(=S)N/N=C\c1ccc(-c2ccc([N+](=O)[O-])cc2)o1	?	-8%	-4%	10µM*	25µM*	?
Nc1nc2ccc([N+](=O)[O-])cc2[nH]1	19%	-1%	-22%	-1%	0%	5%
COc1cc(-c2noc(C)c2-c2ccc3[nH]ccc3c2)cc(OC)c1OC	-15%	-26%	6%	14µM*!	-1%	-3%
CCOc1ccc(CNC(=O)c2ccc(NC(=O)c3nsc4ccccc34)cc2)cc1	.	.	.	10%	0%	.
CCCCC(=O)N/N=C/c1ccc(-c2ccc([N+](=O)[O-])cc2)o1	?	22%	-5%	-3%	-2%	?
CCOc1ccc(NC(=O)/C(C#N)=C/c2ccc(N3CCCC3)c(C)c2)cc1	?	3%	26%	4µM*	2.5µM*	?
Cc1cc(C(=O)N/N=C/c2cc(Br)cc(Br)c2OC(=O)c2cccc(F)c2)n[nH]1	3.7µM*	-4%	9%	-1%	-13%	?
CCCCCCCCCN(CCCCCCCCC)c1ccc(/C=C/c2ccnc3ccccc23)cc1	.	.	.	1%	.	.
O=C(O)CN1C(=O)/C(=C/C=C/c2ccccc2)SC1=S	-20%	-3%	-3%	1%	3%	1%
Cc1cc(/C=C/c2ccnc3ccccc23)ccc1N	.	.	.	10µM*	.	.
CN(/N=C/c1ccc(N(C)C)cc1)C1=NS(=O)(=O)c2ccccc21	?	-2%	-9%	4.5µM*	i	?
Cc1ccc(S(=O)(=O)C(C#N)c2nc3ccccc3nc2N2CCCC2)cc1 (stereo unspecified)	?	214%	16%	?	22µM*	?
CCc1ccccc1N(C)C	.	.	.	0%	.	.
COc1cc2c(cc1OC)C1=CC(=O)C(=O)N1C(C)(C)C2	1%	1%	2%	7.1µM*	?	0%
CC1=C(n2nnc3ccccc32)C(c2ccccc2)C(C#N)=C(N)O1 (stereo unspecified)	-24%	4%	14%	-17%	25µM*	?
Cc1cc(NC(=O)/C(C#N)=C\c2ccc(-c3ccc(SC(F)F)cc3)o2)n(-c2ccccc2)n1	?	-2%	.	?	10µM*	?
